Pf growth 48h: inhibits P. falciparum growth in the first generation, 48 h; P. falciparum luciferase growth in erythrocytes, 48 h; Potency, µM (doses to about 28.7 µM), without a hit: top-dose activity change, negative = inhibition, usual class: inhibitors; 5.9% of 310,000 active; further: potency means the concentration at half of the fitted maximal effect; on the % scale 0 is the no-effect control and ±100 the full control effect
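First compound was added to culture medium, then infected red cells at 0.1% parasitemia and 2% hematocrit (final). After incubation at 37 C under 5% CO2, luciferase detection reagent was dispensed and light output recorded.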
Pf growth 96h: inhibits malaria parasite growth, 96 h | P. falciparum luciferase reporter growth, 96 h | Potency, µM (top dose mostly 28.7 µM), without a hit: at the highest dose activity change, negative = inhibition, hits mostly inhibitors | 6.9% of 320,000 active; further: potency means the concentration at half of the fitted maximal effect; on the % scale 0 is the no-effect control and ±100 the full control effect
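Luminescence readout: decreased luciferase signal marks inhibited growth of reporter-expressing P. falciparum in infected red cells (2% hematocrit, 0.05% parasitemia final), exposed to compound two generations (96 h, 37 C, 5% CO2).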
CHX counter: affects cycloheximide protein synthesis inhibition readout, counter-screen | cell reporter, cycloheximide protein synthesis inhibition counterscreen | max response, % | 12% of 300,000 active | AID 2314; in the data active means max response mostly above about 13%, no sharp cut-off; inactive means mostly below about 14%; further: read at 38.3 µM for the half of the compounds with a filed dose; 0% is about no effect
Shiga inhibitor: blocks Shiga toxin action in Vero cells; Vero cells, Shiga toxin protein synthesis inhibition reporter; inhibition, % at 38.7 µM; 9.2% of 290,000 active; AID 2315; in the data active means inhibition mostly above about 28%, no sharp cut-off; inactive means mostly below about 43%; further: 0% is about no effect
HCV inhibitor: inhibitors of hepatitis C virus infection; AID 651820; Huh7.5.1 HCVcc-Cre infection, luciferase reporter, 44 h; Potency, µM (highest dose often 41.8 µM), inactives show at the top dose activity change, negative = inhibition, actives largely listed as inhibitors; 3.4% of 340,000 active; further: potency means the concentration at half of the fitted maximal effect; on the % scale 0 is the no-effect control and ±100 the full control effect
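Reporter virus HCVcc-Cre (~0.5 moi) infects cells exposed to compound; seeding density 1,000 cells/well with 4 h settling beforehand. Luminescence, 15 sec read, taken 44 h post-infection following a 15 min RT substrate incubation.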
AMA1-RON2 inh: disrupts binding of P. falciparum AMA1 to RON2; AlphaScreen AMA1-biotinylated RON2 peptide binding; Potency, µM (titrated, usually from 58.2 µM), without a hit: at the highest dose activity change, negative = inhibition, actives largely listed as inhibitors; 0.2% of 360,000 active;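 further: potency means the concentration at half of the fitted maximal effect; 0% = vehicle wells and -100% = peptide control; nearly all actives have a fitted effect of over 45% in size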
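AMA1 (3D7) with his tag at 25 nM final met compounds first, then biotinylated RON2 peptide at 25 nM; detection used donor plus acceptor beads, 10 µg/mL apiece, read by AlphaScreen after 30 min at room temperature.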
Active calls of the source: *; [ ] = remark or other dose. Sampled rows, rich in hits. Any-hit rate of the full collection: about 21%. Unless noted, the call rests on the fitted dose curve; in most records, active means well fitted curve in the direction sought with a large enough effect; inconclusive means small, poorly fitted or top-dose-only effect, or another doubt; inactive means no such curve, though single readings can be large; an effect the other way counts as inactive or inconclusive.

Screening OC[C@@H]1OC(O)[C@H](O)[C@H](O)[C@H]1O (some centres undefined) returned CHX counter 1.7 and Shiga inhibitor -13.6.
`CN(C)S(=O)(=O)c1ccc2nc(NC(=O)c3cccs3)sc2c1` gave Pf growth 96h 40.2%, CHX counter 41.2*, Shiga inhibitor 70.4*, HCV inhibitor -24.7% and AMA1-RON2 inh -4.8%.
Screening CCCCN(C(=O)C1CC(=O)N(CCc2ccc(OC)c(OC)c2)C1)c1c(N)n(CC(C)C)c(=O)[nH]c1=O (centres undefined) returned HCV inhibitor 12.9% and AMA1-RON2 inh -2.5%.
`Cc1ccccc1Oc1ccccc1N` gave Pf growth 48h -11.6%, Pf growth 96h inconclusive, CHX counter 2.4, Shiga inhibitor 12.3, HCV inhibitor -16.1% and AMA1-RON2 inh -2.1%.
Screening Cc1ccc(NC(=O)Cc2nc(COC(=O)Cc3cccc(C(F)(F)F)c3)cs2)cc1 returned Pf growth 48h 2.6%, Pf growth 96h 31.3%, HCV inhibitor 8.4% and AMA1-RON2 inh 6.2%.
Screening CC(=O)Nc1cccc(C(=O)OCc2ccccc2)c1 returned Pf growth 48h 11.2%, Pf growth 96h -1.2%, CHX counter 27.0*, Shiga inhibitor 74.2*, HCV inhibitor inconclusive and AMA1-RON2 inh 22.1%.
O=C(NCCN1CCN(Cc2ccccc2)CC1)c1ccc(CS(=O)(=O)c2ccc(Br)cc2)o1 was read as Pf growth 48h inconclusive, Pf growth 96h inconclusive, CHX counter 16.0, Shiga inhibitor -3.0, HCV inhibitor -15.4% and AMA1-RON2 inh -2.1%.
Screening O=C(O)[C@@H]1CSCN1 returned Pf growth 48h -5.7% and Pf growth 96h -14.7%.
For COC1C(O)C(CO)OC1n1cnc2c(NC3CCCCC3)ncnc21 (centres undefined) the results were CHX counter 5.6 and Shiga inhibitor -5.8.
For CCN(CC)c1cc(C)c2cc(NC(=O)CNC(C)=O)ccc2n1 the results were Pf growth 48h 0.0%, Pf growth 96h 9.5%, CHX counter 13.3, Shiga inhibitor 38.9, HCV inhibitor inconclusive and AMA1-RON2 inh 6.9%.
Screening O=C(O)c1cccc(NC(=O)C2CCCO2)c1 (centres undefined) returned Pf growth 96h 30.9%, CHX counter 3.5, Shiga inhibitor 24.8, HCV inhibitor 9.5% and AMA1-RON2 inh 10.9%.
For O=C(Nc1ccc(Cl)c(Cl)c1)c1csc(-c2ccccc2)n1 the results were Pf growth 48h 3.2%, Pf growth 96h 16.7%, CHX counter -1.5, Shiga inhibitor -4.0, HCV inhibitor -8.1% and AMA1-RON2 inh 5.1%.
Screening COc1cc(CO)ccc1OCC(=O)N1CCc2ccccc21 returned Pf growth 48h 0.2%, Pf growth 96h inconclusive, CHX counter 18.6*, Shiga inhibitor 24.0*, HCV inhibitor -14.9% and AMA1-RON2 inh -7.1%.
Cc1ccc2nc(-c3ccccc3N)[nH]c2c1 was read as Pf growth 48h 130.5%, Pf growth 96h 29.1%, CHX counter 41.2*, Shiga inhibitor 69.6, HCV inhibitor -2.7% and AMA1-RON2 inh 3.3%.
COc1cc(-c2cc3nc4ccccc4n3c(N)c2C#N)cc(OC)c1OC was read as Pf growth 48h 38.0%, Pf growth 96h inconclusive, CHX counter 1.6, Shiga inhibitor -4.2, HCV inhibitor -19.2% and AMA1-RON2 inh 12.3%.
CCn1c(C)nc2c(C)[n+](CC(=O)c3ccc(Br)cc3)ccc21 was read as Pf growth 48h -98.1%, Pf growth 96h inconclusive, CHX counter 24.6*, Shiga inhibitor 61.2*, HCV inhibitor 3.1% and AMA1-RON2 inh 9.1%.
Screening O=C(NNS(=O)(=O)c1ccc(C(F)(F)F)cc1)c1cnn(-c2ccccc2)c1C(F)(F)F returned Pf growth 48h 42.8%, Pf growth 96h 63.0%, CHX counter -1.0, Shiga inhibitor 8.4, HCV inhibitor 6.7% and AMA1-RON2 inh 15.8%.
Screening COC(=O)c1ccc([N+](=O)[O-])c(CS(=O)(=O)c2ccc(Cl)cc2)c1 returned Pf growth 48h -16.2%, Pf growth 96h 12.1%, CHX counter -1.7, Shiga inhibitor -5.9, HCV inhibitor 17.3% and AMA1-RON2 inh 0.3%.
For O=C(NC1CC1)C1=C[C@H](c2ccc(C(F)(F)F)cc2)C[C@H](OCc2ccc(CO)cc2)O1 the results were Pf growth 48h inconclusive, Pf growth 96h inconclusive, CHX counter 23.8*, Shiga inhibitor 28.0*, HCV inhibitor -35.6% and AMA1-RON2 inh -8.5%.
Screening O=C(CN1CCN(c2ncccn2)CC1)N(Cc1ccccc1)c1ccc(F)cc1 returned Pf growth 48h -18.6%, Pf growth 96h 11.7µM*, CHX counter -7.4, Shiga inhibitor -32.0, HCV inhibitor 7.0% and AMA1-RON2 inh -22.9%.
`COc1ccccc1-c1cc(C(=O)NC2CCCC2)no1` gave Pf growth 48h 28.5%, Pf growth 96h 228.4%, CHX counter 15.6*, Shiga inhibitor 71.0*, HCV inhibitor -6.1% and AMA1-RON2 inh 4.7%.
Screening COc1ccccc1C(=O)Nc1cccc(-c2cn3ccsc3n2)c1 returned Pf growth 48h -9.0%, CHX counter 27.0*, Shiga inhibitor 42.1* and HCV inhibitor -26.0%.
For CCOC(=O)N1CCC(NC(=O)c2cc(S(=O)(=O)N3CCCC3)cn2C)CC1 the results were Pf growth 48h 7.38µM*, Pf growth 96h 0.415µM*, CHX counter -2.5, Shiga inhibitor -15.8, HCV inhibitor 2.2% and AMA1-RON2 inh 11.9%.
Screening O=C(Nc1ccnn1C1CCN(Cc2cccc(OCCO)c2)CC1)c1cccc(F)c1 returned Pf growth 48h inconclusive, Pf growth 96h 27.9%, CHX counter 5.0, Shiga inhibitor -2.7, HCV inhibitor 5.6% and AMA1-RON2 inh 3.6%.
Screening O=C(NCCc1ccccc1F)C1CC(=O)N(c2ccc3c(c2)OCCO3)C1 (centres undefined) returned AMA1-RON2 inh -6.1%.
Cc1ccc(C)c(OCC(O)CN2CCCCC2C)c1 (centres undefined) was read as Pf growth 48h inconclusive, Pf growth 96h 10.4µM*, CHX counter -2.8, Shiga inhibitor -10.5, HCV inhibitor inconclusive and AMA1-RON2 inh -3.0%.
Screening CCOc1ncccc1C(=O)NC(C)CCc1ccccc1 (centres undefined) returned Pf growth 48h -7.2%[0.00184 µM], Pf growth 96h 2.1%, CHX counter -4.0, Shiga inhibitor -11.2, HCV inhibitor -7.5% and AMA1-RON2 inh 3.3%.
`CCN(C(=O)Cn1nc(C)c([N+](=O)[O-])c1C)C1CCS(=O)(=O)C1` (centres undefined) gave Pf growth 48h -8.9%, Pf growth 96h 25.6%, HCV inhibitor 3.6% and AMA1-RON2 inh 11.4%.
COc1ccc(NC(=O)Cn2nnc(-c3ccccc3NS(=O)(=O)c3ccc(OC)cc3)n2)cc1 was read as Pf growth 48h inconclusive, Pf growth 96h 6.7%, CHX counter 6.4, Shiga inhibitor 14.1, HCV inhibitor 11.2µM* and AMA1-RON2 inh 4.7%.
`NC(=O)c1ccc2nc(-c3ccc(Oc4ccc(Cl)cc4)cc3)[nH]c2c1` gave CHX counter 16.0 and Shiga inhibitor 44.9*.
For CCCCn1nnnc1C(c1ccccc1)N1CCN(c2ccc(F)cc2)CC1 (centres undefined) the results were AMA1-RON2 inh -2.0%.

From PubChem BioAssay
